{
  "source": "ChEMBL document CHEMBL3988442",
  "about": "“University of Dundee, Small-Polar-MMV Screening Library” (2021)",
  "note": "Hit rate of the full screen: of about 48,000 compounds, about 13,000 (27%) showed an effect of 50% or more. The list shows a part of the results.",
  "data": [
    {"system": "Wolbachia pipientis", "assay": "Anti-Wolbachia Cell-Based Screen", "type": "functional", "set-up": "scale not given: in the data most compounds retested in dose-response had high values", "conditions": "5 µM", "units": {"Percent Effect": "%"}, "values": [
      {"smiles": "CC(C)(C)C(=O)NCCCc1nc2ccccc2[nH]1", "Percent Effect": 0.1098},
      {"smiles": "O=C1CC[C@H](C(=O)N(Cc2cccc(Br)c2)C2CC2)N1", "Percent Effect": 5.086},
      {"smiles": "O=C(Nc1cc(Cl)ccc1Cl)NC1CCN(C2CCOC2)CC1", "note": "(configuration not stated)", "Percent Effect": -16.63},
      {"smiles": "CCS(=O)(=O)c1nccn1-c1cccc(F)c1", "Percent Effect": -14.2},
      {"smiles": "O=C1c2cnc(N3CCOCC3)nc2CN1c1ccc2c(c1)OCO2", "Percent Effect": -5.261},
      {"smiles": "Cc1csc2c(=O)n(C(C)Cc3cccnc3)cnc12", "note": "(configuration not stated)", "Percent Effect": 4.44},
      {"smiles": "COc1cccc2ccc(CN3CCN(c4cccnc4)CC3)nc12", "Percent Effect": 1.116},
      {"smiles": "NC(=O)CN1CCC(c2cccc(Oc3ccccc3)n2)CC1", "Percent Effect": 173},
      {"smiles": "CCc1cc(C(=O)N[C@H]2CN(CCS(C)(=O)=O)C[C@@H]2C2CC2)[nH]n1", "Percent Effect": -10.24},
      {"smiles": "CCC(C)Oc1ccc(CNCCc2c[nH]cn2)cc1Cl", "note": "(configuration not stated)", "Percent Effect": 95.83},
      {"smiles": "CN1CCc2[nH]nc(C(=O)N3CCC4(CN(C)C(=O)O4)C3)c2C1", "note": "(configuration not stated)", "Percent Effect": 3.232},
      {"smiles": "CC(=O)Nc1cc(C(=O)Nc2cc(CC(C)(C)C)nn2C)ccc1F", "Percent Effect": -21.96},
      {"smiles": "O=C(N1CCCC1)N1CCn2c(nnc2C2CCCN2)C1", "note": "(configuration not stated)", "Percent Effect": 124.8},
      {"smiles": "C=C(C)COc1cccc(C(=O)N(C)C(C)c2c(C)n[nH]c2C)c1", "note": "(configuration not stated)", "Percent Effect": -12.59},
      {"smiles": "Cc1ccc(-c2nc(CC(=O)N3CCCC(NC(=O)C(C)C)C3)cs2)o1", "note": "(configuration not stated)", "Percent Effect": 6.035},
      {"smiles": "CC(=O)c1ccccc1NC(=O)CCN1CCSCC1", "Percent Effect": -1.71},
      {"smiles": "COCCN(C)c1ccc(NCc2cscn2)nc1", "Percent Effect": 1.249},
      {"smiles": "CN(C)C1CCN(C(=O)c2cc(-c3ccn(C)n3)n3ccccc23)CC1.O=C(O)C(F)(F)F", "Percent Effect": 86.54},
      {"smiles": "CNC(=O)c1cc2c(nc1NCC(C)C)CCN(S(=O)(=O)C1CC1)CC2", "Percent Effect": -0.7375},
      {"smiles": "CN1CCN(C(=O)c2cn(-c3ccc(C(F)(F)F)cn3)nn2)CC1", "Percent Effect": -7.593},
      {"smiles": "Cc1nc2c(c(N3CCC(O)(CN4CCCC4)CC3)n1)CCNCC2", "Percent Effect": -22.09},
      {"smiles": "FC(F)(F)C1CCCn2c(CNCc3cccs3)nnc21", "note": "(configuration not stated)", "Percent Effect": -7.2},
      {"smiles": "C/C=C(/C)C(=O)NS(=O)(=O)c1ccc(C(F)(F)F)cc1", "Percent Effect": -1.888},
      {"smiles": "CN1CCN(Cc2cn3c(n2)CN(C(=O)c2ccco2)CC3)CC1", "Percent Effect": -12.05},
      {"smiles": "CC(=O)Nc1nc2c(s1)C1(CCN(C)CC1)Nc1ccccc1S2", "Percent Effect": 104.1},
      {"smiles": "O=C(N1CCOCC1)N1CCc2ncnc(Oc3cccnc3)c2CC1.O=C(O)C(F)(F)F", "Percent Effect": 0.6158},
      {"smiles": "NC(=O)c1cncc(-n2ccc(-c3cnccn3)n2)c1", "Percent Effect": -26.19},
      {"smiles": "Cc1cncc(C2CCCN(C(=O)c3c[nH]c(=O)[nH]c3=O)C2)n1", "note": "(configuration not stated)", "Percent Effect": -6.344},
      {"smiles": "CCc1nc(CSc2nnc(N)n2C2CC2)no1", "Percent Effect": 6.66},
      {"smiles": "CN(C)C(=O)c1ccc(-c2cscn2)cc1", "Percent Effect": -9.809},
      {"smiles": "COC(=O)N1CCCC(NC(=O)NCc2ccc(C)nc2)C1", "note": "(configuration not stated)", "Percent Effect": 12.17},
      {"smiles": "O=C(CC1CCCC1)N1CCC(c2noc(-c3ccccn3)n2)CC1", "Percent Effect": 138.8},
      {"smiles": "O=C(Cn1nc2c(cc1=O)CCCC2)N[C@@H](C(=O)O)c1ccccc1", "Percent Effect": 11.26},
      {"smiles": "CCOc1ncccc1Cn1cc(-c2ccc(CO)o2)nn1", "Percent Effect": -3.735},
      {"smiles": "COc1c(C2CCCN2CC(=O)NCc2ccccn2)c(C)nn1C", "note": "(configuration not stated)", "Percent Effect": 101.4},
      {"smiles": "CN(C)Cc1cn2c(n1)CN(C1CCOC1)CC2", "note": "(configuration not stated)", "Percent Effect": 93.96},
      {"smiles": "Cc1cc(N2CCC(O)(CN(C)C(=O)CCN)CC2)c2cnccc2n1", "Percent Effect": 69.28},
      {"smiles": "Cc1ccc(CNC2(Cc3cc(-c4ccccn4)on3)COC2)o1", "Percent Effect": -9.349},
      {"smiles": "Cc1csc(CNC(=O)N(C)Cc2nnc3n2CCC3)n1", "Percent Effect": -16.98},
      {"smiles": "CC(C)c1cc(COCCCC(=O)O)no1", "Percent Effect": 94.89},
      {"smiles": "Cc1nc(NCC2CCOCC2)cc(C2CCN2S(C)(=O)=O)n1", "note": "(configuration not stated)", "Percent Effect": 108.2},
      {"smiles": "CNC(=O)c1cccc(CN2CCN(C3=NCC(C)(C)S3)CC2)c1", "Percent Effect": 103.7},
      {"smiles": "COc1cccc(CN2CCC3(CCN(c4ncc(F)cn4)CC3)C2)c1.O=C(O)C(F)(F)F", "Percent Effect": -1.729},
      {"smiles": "CN(C)C(=O)Cc1ccccc1NCc1cccc(F)c1F", "Percent Effect": -19.09},
      {"smiles": "O=C1N(CC2CCC2)CCCC12CCN(S(=O)(=O)c1cccnc1)C2", "note": "(configuration not stated)", "Percent Effect": 16.59},
      {"smiles": "Cc1nc(Nc2ccc(Cl)cn2)sc1C(=O)NC(C)C", "Percent Effect": 4.933},
      {"smiles": "COc1ccccc1OC1(C(=O)O)CCN(c2cc(C)nc(C)c2)CC1", "Percent Effect": -31.32},
      {"smiles": "CN(Cc1ccco1)C(=O)NCC(c1cccs1)N(C)C", "note": "(configuration not stated)", "Percent Effect": 1.793},
      {"smiles": "NC1(C(=O)NCCC2CN(Cc3ccco3)CCO2)CCCC1", "note": "(configuration not stated)", "Percent Effect": 117.7},
      {"smiles": "CCOC(=O)N(C)C1CCN(Cc2csc(C)n2)CC1", "Percent Effect": -9.858},
      {"smiles": "CC(C(=O)NCCN1CCCCCC1)n1cncn1", "note": "(configuration not stated)", "Percent Effect": 6.754},
      {"smiles": "O=C1N[C@@H]2CCN(C(=O)C3CCCC3)[C@@H]2C(=O)N1c1ccc(F)cc1", "Percent Effect": -1.999},
      {"smiles": "CN(C)CCOCC1CN(C(=O)[C@H]2CCCO2)Cc2ccnn2C1", "note": "(some centres not stated)", "Percent Effect": -10.91},
      {"smiles": "CCc1ccc(CN2CCN(c3ccc(Cl)nn3)CC2)nc1", "Percent Effect": -1.382},
      {"smiles": "O=C1CC(NS(=O)(=O)c2ccc(F)c(Cl)c2)CN1", "note": "(configuration not stated)", "Percent Effect": 135.6},
      {"smiles": "CC(=O)N[C@@H]1CN(S(=O)(=O)c2ccc(Cl)cc2)C[C@H]1O", "Percent Effect": 155.9},
      {"smiles": "Cc1cc(NC(=O)CN2CCOC(Cn3nc(C)cc3C)C2)n(C)n1", "note": "(configuration not stated)", "Percent Effect": -0.6717},
      {"smiles": "CNC(=O)Cc1noc(-c2cc3c(s2)CCCC3)n1", "Percent Effect": 9.229},
      {"smiles": "CC(C)C(NC(=O)Nc1cnn(CC(N)=O)c1)c1ccc(Cl)cc1", "note": "(configuration not stated)", "Percent Effect": 4.509},
      {"smiles": "CCOc1cccc(COC(=O)c2scnc2C)n1", "Percent Effect": -15.18},
      {"smiles": "COCC(NC(=O)c1cc(NC(C)=O)ccc1Cl)c1ccccn1", "note": "(configuration not stated)", "Percent Effect": -0.4749},
      {"smiles": "CN(C)CCNC(=O)c1cc(-c2cnc(N(C)C)nc2)cn1CC1CC1", "Percent Effect": 102.4},
      {"smiles": "Cc1ccc(N2CCC3(CCCN(C(=O)c4cccnc4)C3)C2)nn1.O=C(O)C(F)(F)F", "note": "(configuration not stated)", "Percent Effect": -9.172},
      {"smiles": "CN(C)CCN1CCCC12CCCN(Cc1ccco1)C2.O=C(O)C(F)(F)F.O=C(O)C(F)(F)F.O=C(O)C(F)(F)F", "note": "(configuration not stated)", "Percent Effect": -6.586},
      {"smiles": "O=C1NC2(CCN(C(=O)c3ccc(Cl)cc3)CC2)CC1c1ccccc1", "note": "(configuration not stated)", "Percent Effect": 7.391},
      {"smiles": "COc1ncnc(N(C)C)c1NC(=O)Cc1cc(F)ccc1F", "Percent Effect": -32.31},
      {"smiles": "Cc1nccn1CCC1CCCCN1C(=O)c1ccc2nonc2c1", "note": "(configuration not stated)", "Percent Effect": 1.487}
    ]}
  ]
}
